Laboratory results from PubChem BioAssay AID686979 (National Center for Advancing Translational Sciences (NCATS), 2013).
Hit rate of the full screen: of about 420,000 compounds, about 50,000 (12%) were called active. Inconclusive results (about 26%) are left out. The call rests on the fitted dose curve; in most records, active means well fitted inhibition curve with a large enough effect; inconclusive means small, poorly fitted or top-dose-only effect; inactive means flat fitted curve, though single readings scatter. The sample as a whole holds a higher share of actives than the screen did.

Assay: qHTS for Inhibitors of human tyrosyl-DNA phosphodiesterase 1 (TDP1): qHTS in cells in presence of CPT; further: nearly all actives have a fitted effect of over 55% in size
Settings: chicken DT40 Tdp1-/-;hTDP1 cells + 20 nM CPT, ATP luminescence, 48 h; series mostly up to 46.2 µM; activity change, negative = growth inhibition: at the top concentration
In short: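 Cell growth measured by CellTiter-Glo luminescence after a minimum 48 h, 37 C compound exposure with 20 nM CPT in Tdp1-knockout DT40 cells stably expressing hTDP1, seeded 400/well; qHTS titration format.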
On the % scale 0 is the no-effect control and ±100 the full control effect; potency means the concentration at half of the fitted maximal effect.

| SMILES | activity change, negative = growth inhibition | Potency |
| --- | --- | --- |
| CC1(C(=O)Nc2ccc3c(c2)OCCO3)CN(S(C)(=O)=O)CC(=O)N1Cc1cccc(F)c1 (configuration not stated) | -19.9% (inactive) | – |
| Cc1ccc(S(=O)(=O)C2(S(=O)(=O)c3ccc(C)cc3)CCCC2)cc1 | – | 7.31 µM (active) |
| Cc1[nH]c2ccccc2c1C(=O)COC(=O)C(C)C | -4.53% (inactive) | – |
| COCCCNC(=S)N(CCN(C)C)Cc1cc2cc3c(cc2[nH]c1=O)OCCO3 | -2.43% (inactive) | – |
| CSc1ccccc1NC(=O)COC(=O)CCCOc1ccc(C)cc1 | -3.52% (inactive) | – |
| O=C(CN1CCCC1)N1CCN(c2ccccc2)CC1 | -10.3% (inactive) | – |
| COc1ccc(NC(=O)N2CC3(CCN(C(=O)c4cccn4C)CC3)C2)cc1 | -10.5% (inactive) | – |
| CC(C)C[C@H]1CNC(=S)N1C[C@H]1CCCN1C[C@H](Cc1ccc(O)cc1)N1C[C@H](Cc2ccc(O)cc2)N(CC2CCCCC2)C1=S | – | 25.9 µM (active) |
| COc1ccc(CN2C(=O)C(CC(=O)NCCCCc3ccccc3)CC(C(=O)N3CCOCC3)=C2C)cc1 (configuration not stated) | -23% (inactive) | – |
| CCN(CC)CCN(C(=O)c1ccc(S(=O)(=O)N2CCOCC2)cc1)c1nc2cc3c(cc2s1)OCCO3 | -18.7% (inactive) | – |
| CC(C)(C)CC(=O)Nc1nc(C(N)Cc2ccc(C(F)(F)F)cc2)cs1 (configuration not stated) | – | 23.1 µM (active) |
| C/C(=N\Nc1ccccc1)c1cccs1 | -0.909% (inactive) | – |
| S=c1[nH]nc(-c2cccs2)n1/N=C/c1cccs1 | 2.49% (inactive) | – |
| CC(C)N1C(=O)N(c2ccccc2)C(C)(O)CC1(C)C (configuration not stated) | -17% (inactive) | – |
| CC(=O)N[C@@H](C)C(=O)N1CCC(n2nccc2NC(=O)CCCc2ccccc2)CC1 | 7.97% (inactive) | – |
| Cc1ccccc1S(=O)(=O)NC(=O)C1(C)CCN1C(=O)Cc1ccc(Cl)cc1Cl (configuration not stated) | -20.6% (inactive) | – |
| O=C(Cn1c(-c2cscn2)nc2ccccc21)Nc1ccc(Cl)cc1 | – | 5.8 µM (active) |
| COc1cc(C(=O)OCCCN2CCOCC2)cc(OC)c1OC | -16.7% (inactive) | – |
| COc1ccc2c(c1)c(=Cc1ccc(N(C)C)cc1)c1cc(-c3ccccc3)[n+](C)n12 | – | 0.92 µM (active) |
| COc1ccccc1CNC(=O)C1Cc2ccccc2C(=O)O1 (configuration not stated) | -13% (inactive) | – |
| CCCC(=O)Nc1cccc(NC(=S)NC(=O)C(C)Oc2ccc(Cl)cc2Cl)c1 (configuration not stated) | – | inactive |
| Cc1ccc(/C=N/NC(=O)CN2CCN(Cc3ccccc3)CC2)s1 | 11.8% (inactive) | – |
| O=C(NCCCN1CCCCC1)C1CCCN(c2ncnc3c2nc2n3CCCCC2)C1 (configuration not stated) | 4.33% (inactive) | – |

| SMILES | activity change, negative = growth inhibition | Potency |
| --- | --- | --- |
| Cc1ccc(CN2CCNC(=O)C2CC(=O)NCc2csc(C(C)C)n2)cc1 (configuration not stated) | -14.1% (inactive) | – |
| CCOC(=O)C1CCN(S(=O)(=O)c2cc(F)ccc2OC)CC1 | -16.9% (inactive) | – |
| Cc1ccc(C)c(NC(CC(=O)c2ccccc2)C(=O)OCC(=O)c2cccs2)c1 (configuration not stated) | – | 18.4 µM (active) |
| CCNC(=O)c1cnn(-c2ccccc2)c1-c1ccccc1 | -25.6% (inactive) | – |
| COc1cccc(-n2c(SCC(=O)c3c[nH]c4ccccc34)nc3ccccc3c2=O)c1 | – | 20.6 µM (active) |
| CN=C1S/C(=C\c2c(OC)cc(OC)cc2OC)C(=O)N1C | 12.4% (inactive) | – |
| O=C(O)c1cc2c(cc1NC(=O)c1c(F)cccc1Cl)OCCCO2 | – | inactive |
| COc1ccccc1NC(=O)C1CCCN(c2cc(C)nc3ncnn23)C1 (configuration not stated) | -28.8% (inactive) | – |
| C#CCCCc1nc2ccccc2c(=O)n1N | 19.6% (inactive) | – |
| CCc1cccc(CC)c1NC(=O)Cn1c(=O)c(-c2cc(C)ccc2NC(C)=O)nc2ccccc21 | 0.437% (inactive) | – |
| C=CCn1c(=NC(=O)c2ccc(S(=O)(=O)N3CCCC3)cc2)sc2cc(NC(C)=O)ccc21 | -24.1% (inactive) | – |
| COc1cc(NC(=O)c2nc3ccccc3nc2C)cc(OC)c1OC | -29.3% (inactive) | – |
| COc1ccc2c(C)cc3nnnn3c2c1 | 1.49% (inactive) | – |
| CN(C)C(=O)c1nc2ccc(Cl)cn2c1CN1CCN(c2ncccn2)CC1 | -7.94% (inactive) | – |
| O=C(CCc1ccccc1)Nc1cccc(-c2nnc(-c3ccco3)o2)c1 | – | 25.9 µM (active) |
| Cc1ccc2nc(Nc3ncc4c(n3)CC(C)(C)CC4=O)nc(C)c2c1 | -9.06% (inactive) | – |
| O=C(Nc1ccc(Br)c2cccnc12)c1ccc(Cn2cc([N+](=O)[O-])cn2)o1 | – | 16.4 µM (active) |
| CN(C(=O)COC(=O)CCCc1c[nH]c2ccccc12)c1c(N)n(Cc2ccccc2)c(=O)[nH]c1=O | 7.29% (inactive) | – |
| Cc1ccc2oc(=O)c3cnn(CC(=O)N4CCN(c5cccc(Cl)c5)CC4)c3c2c1 | -20.3% (inactive) | – |
| O=C(COc1coc(CN2CCN(c3ccccc3)CC2)cc1=O)N1CCc2ccccc21 | -5.85% (inactive) | – |
| COC(C/C=C/C(=O)[C@@H](C)OCc1ccccc1)OC | – | 18.4 µM (active) |
| Cc1cc2cc(CNC(=O)c3cccs3)ccc2[nH]1 | -0.633% (inactive) | – |
| COc1ccc(C2OC(=O)CC2C(=O)NC(C)C)cc1 (configuration not stated) | -2.88% (inactive) | – |

| SMILES | activity change, negative = growth inhibition | Potency |
| --- | --- | --- |
| O=C(N/N=C/c1ccsc1)c1cc(O)cc(O)c1 | 17.2% (inactive) | – |
| O[C@@H]1C[C@H](c2ccccc2)N(Cc2cccs2)C[C@H]1n1cc(C2CC2)nn1 | -14.3% (inactive) | – |
| CC(C)Cc1nnc(N)s1 | -3.67% (inactive) | – |
| Cc1ccccc1NC(=O)Cn1c(=O)n(Cc2ccco2)c(=O)c2ccc(C(=O)NC3CCCC3)cc21 | -7.3% (inactive) | – |
| O=C(O)CSCC(=O)Nc1cccc(C(F)(F)F)c1 | 2.36% (inactive) | – |
| Cc1ccc(-n2nc3ccc(NC(=O)/C=C/c4ccco4)cc3n2)cc1C | – | 23.1 µM (active) |
| Cc1c(C)c(C)c(S(=O)(=O)N2CCC3(CC2)OCCO3)c(C)c1C | -19.7% (inactive) | – |
| COc1ccc(-c2onc3ccc(C(C)=O)cc23)cc1 | -25.5% (inactive) | – |
| CCCN(CCC)S(=O)(=O)c1ccc(C(=O)Nc2sc3c(c2C(=O)OC)CCN(CC)C3)cc1 | – | 16.4 µM (active) |
| Cc1ccc(OCCNC(=O)CNC(=O)c2ccc(C)c(C)c2)cc1 | 5.02% (inactive) | – |
| COc1ccc(C(=O)N[C@H](C(=O)NCc2ccccc2)C(C)C)cc1 | 1.15% (inactive) | – |
| OC(COc1ccc2ccccc2c1)CN1CCOCC1 (configuration not stated) | – | inactive |
| Cc1ccc(-c2noc(CCC(N)=O)n2)cc1 | -5.46% (inactive) | – |
| CCOC(=O)C1(O)CC(C)=NN1C(=O)c1cccc(Br)c1 (configuration not stated) | 18.5% (inactive) | – |
| COc1ccc(C(=O)c2oc3ccccc3c2NC(=O)COc2cccc(C)c2)cc1 | -10.2% (inactive) | – |
| O=C(Nc1ccccc1-c1nnn(CC(=O)N2CCN(c3ccccc3)CC2)n1)c1cccs1 | – | 14.6 µM (active) |
| Cc1ccccc1N(C(=O)CNC(=O)c1cccs1)C(C(=O)NC1CCCC1)c1ccncc1 (configuration not stated) | 0.575% (inactive) | – |
| Cc1ccc(NS(=O)(=O)c2ccc3c(c2)NC(=O)CO3)cc1 | -25.8% (inactive) | – |
| CC(=O)Nc1ccc(-c2nc3ccccc3o2)cc1 | 12% (inactive) | – |
| CC(C)C12CN3CC(C(C)C)(CN(C1)C3c1ccc(OCc3ccccc3)cc1)C2=O (configuration not stated) | 0.582% (inactive) | – |
| O=C(N/N=C/c1ccc(Cl)c(Cl)c1)c1ccc2nc[nH]c2c1 | -76.4% (inactive) | – |
